# Assays:
# [1] = target: Protein kinase C gamma type (Homo sapiens) (UniProt P05129); details: at 1 µM;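 also: each value is an averaged percent inhibition of the enzyme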
# [2] = target: T1, Protein kinase C iota type (Homo sapiens) (UniProt P41743); details: at 0.1 µM
# T1 sequence (whole entry): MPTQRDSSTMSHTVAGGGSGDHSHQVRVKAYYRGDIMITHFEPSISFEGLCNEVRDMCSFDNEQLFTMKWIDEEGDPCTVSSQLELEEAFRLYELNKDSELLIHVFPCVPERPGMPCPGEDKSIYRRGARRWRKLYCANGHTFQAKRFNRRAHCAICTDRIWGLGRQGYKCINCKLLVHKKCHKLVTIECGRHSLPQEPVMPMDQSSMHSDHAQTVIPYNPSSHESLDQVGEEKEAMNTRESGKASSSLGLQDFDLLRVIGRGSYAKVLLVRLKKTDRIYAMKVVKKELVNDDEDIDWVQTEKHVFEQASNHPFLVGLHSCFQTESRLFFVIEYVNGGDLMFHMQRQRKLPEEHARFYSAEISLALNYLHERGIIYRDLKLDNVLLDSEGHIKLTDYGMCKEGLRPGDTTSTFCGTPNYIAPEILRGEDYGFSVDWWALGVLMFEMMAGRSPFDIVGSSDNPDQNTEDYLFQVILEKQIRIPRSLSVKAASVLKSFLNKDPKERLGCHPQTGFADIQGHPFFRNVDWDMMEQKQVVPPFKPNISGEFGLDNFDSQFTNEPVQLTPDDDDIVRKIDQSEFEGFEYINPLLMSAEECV
# [3] = target: T1, Protein kinase C iota type (Homo sapiens); details: at 1 µM
# [4] = target: Protein kinase C theta type (Homo sapiens) (UniProt Q04759); details: at 0.1 µM
# [5] = target: Protein kinase C theta type (Homo sapiens) (UniProt Q04759); details: at 1 µM
# [6] = target: Protein kinase C beta type (Homo sapiens) (UniProt P05771); details: at 0.1 µM
# [7] = target: Protein kinase C beta type (Homo sapiens) (UniProt P05771); details: at 1 µM
# [8] = target: T2, Serine/threonine-protein kinase D1 (Homo sapiens) (UniProt Q15139); details: at 0.1 µM
# T2 sequence (whole entry): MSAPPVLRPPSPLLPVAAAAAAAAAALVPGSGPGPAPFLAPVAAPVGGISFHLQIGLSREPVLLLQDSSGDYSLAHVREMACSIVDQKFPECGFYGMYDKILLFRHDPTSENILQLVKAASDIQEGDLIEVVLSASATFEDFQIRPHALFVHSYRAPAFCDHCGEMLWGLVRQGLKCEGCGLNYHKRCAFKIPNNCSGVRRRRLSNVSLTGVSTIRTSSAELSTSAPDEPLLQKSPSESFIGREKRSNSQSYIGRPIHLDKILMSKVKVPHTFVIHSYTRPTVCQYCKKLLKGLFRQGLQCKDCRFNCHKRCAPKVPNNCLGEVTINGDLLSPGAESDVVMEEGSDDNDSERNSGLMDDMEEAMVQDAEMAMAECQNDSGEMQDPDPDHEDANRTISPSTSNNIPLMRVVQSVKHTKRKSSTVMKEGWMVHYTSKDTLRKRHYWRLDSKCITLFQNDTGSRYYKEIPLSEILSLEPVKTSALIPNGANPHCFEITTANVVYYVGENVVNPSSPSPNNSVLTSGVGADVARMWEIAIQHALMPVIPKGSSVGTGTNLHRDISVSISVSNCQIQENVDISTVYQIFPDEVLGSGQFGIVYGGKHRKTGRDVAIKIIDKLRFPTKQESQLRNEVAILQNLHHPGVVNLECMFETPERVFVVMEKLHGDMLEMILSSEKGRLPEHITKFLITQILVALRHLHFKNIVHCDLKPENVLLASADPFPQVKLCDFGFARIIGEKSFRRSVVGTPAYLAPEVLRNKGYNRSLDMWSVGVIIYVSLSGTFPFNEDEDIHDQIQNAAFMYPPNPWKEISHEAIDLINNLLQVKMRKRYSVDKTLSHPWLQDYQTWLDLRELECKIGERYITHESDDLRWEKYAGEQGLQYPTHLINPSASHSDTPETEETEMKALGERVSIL
# [9] = target: T2, Serine/threonine-protein kinase D1 (Homo sapiens); details: at 1 µM
# [10] = target: T3, Serine/threonine-protein kinase D2 (Homo sapiens) (UniProt Q9BZL6); details: at 0.1 µM
# T3 sequence (whole entry): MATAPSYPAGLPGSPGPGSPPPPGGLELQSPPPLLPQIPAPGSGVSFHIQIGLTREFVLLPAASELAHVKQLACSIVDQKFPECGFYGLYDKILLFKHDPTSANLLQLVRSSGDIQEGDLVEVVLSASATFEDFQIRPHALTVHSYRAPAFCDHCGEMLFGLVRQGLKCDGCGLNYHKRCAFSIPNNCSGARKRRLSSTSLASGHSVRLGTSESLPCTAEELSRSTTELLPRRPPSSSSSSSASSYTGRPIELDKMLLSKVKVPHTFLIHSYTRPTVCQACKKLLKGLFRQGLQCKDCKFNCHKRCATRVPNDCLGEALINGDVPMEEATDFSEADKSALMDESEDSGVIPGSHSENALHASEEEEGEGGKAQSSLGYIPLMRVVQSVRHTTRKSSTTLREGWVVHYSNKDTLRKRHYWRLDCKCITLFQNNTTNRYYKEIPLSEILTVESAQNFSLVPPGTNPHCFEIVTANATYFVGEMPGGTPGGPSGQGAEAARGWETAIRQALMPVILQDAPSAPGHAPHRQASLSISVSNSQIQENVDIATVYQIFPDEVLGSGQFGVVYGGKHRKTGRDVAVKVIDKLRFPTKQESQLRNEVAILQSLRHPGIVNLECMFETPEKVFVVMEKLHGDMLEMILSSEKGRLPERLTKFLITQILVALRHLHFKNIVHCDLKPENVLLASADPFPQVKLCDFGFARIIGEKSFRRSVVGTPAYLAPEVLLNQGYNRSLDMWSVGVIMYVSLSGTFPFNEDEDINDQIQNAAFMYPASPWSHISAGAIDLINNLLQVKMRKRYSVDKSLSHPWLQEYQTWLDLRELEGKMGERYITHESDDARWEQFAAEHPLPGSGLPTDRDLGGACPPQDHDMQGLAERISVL
# [11] = target: T3, Serine/threonine-protein kinase D2 (Homo sapiens); details: at 1 µM
# [12] = target: T4, Serine/threonine-protein kinase D3 (Homo sapiens) (UniProt O94806); details: at 0.1 µM
# T4 sequence (whole entry): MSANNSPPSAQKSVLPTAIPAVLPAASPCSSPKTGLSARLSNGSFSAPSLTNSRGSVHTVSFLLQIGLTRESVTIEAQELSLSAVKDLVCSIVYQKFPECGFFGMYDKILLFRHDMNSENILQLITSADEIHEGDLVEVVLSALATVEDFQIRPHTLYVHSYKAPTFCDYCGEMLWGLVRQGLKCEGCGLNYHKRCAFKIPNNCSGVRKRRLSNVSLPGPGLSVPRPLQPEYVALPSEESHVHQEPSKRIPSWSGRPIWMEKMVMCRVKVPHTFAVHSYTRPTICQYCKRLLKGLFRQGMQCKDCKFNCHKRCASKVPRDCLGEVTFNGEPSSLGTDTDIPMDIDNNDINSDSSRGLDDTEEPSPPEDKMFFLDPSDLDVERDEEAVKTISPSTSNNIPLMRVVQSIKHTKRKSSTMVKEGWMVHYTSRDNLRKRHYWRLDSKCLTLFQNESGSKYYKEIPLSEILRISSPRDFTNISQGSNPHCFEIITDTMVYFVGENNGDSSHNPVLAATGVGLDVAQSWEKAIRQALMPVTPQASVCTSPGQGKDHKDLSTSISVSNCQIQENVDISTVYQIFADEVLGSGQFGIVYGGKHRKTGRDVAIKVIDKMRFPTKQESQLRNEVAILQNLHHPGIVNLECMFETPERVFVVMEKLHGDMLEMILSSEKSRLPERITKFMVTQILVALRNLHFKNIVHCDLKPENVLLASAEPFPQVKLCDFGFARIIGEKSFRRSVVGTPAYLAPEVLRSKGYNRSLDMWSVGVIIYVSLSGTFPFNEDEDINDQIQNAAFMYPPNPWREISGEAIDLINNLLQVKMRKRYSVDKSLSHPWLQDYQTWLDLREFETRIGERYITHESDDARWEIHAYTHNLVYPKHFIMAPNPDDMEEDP
# [13] = target: T4, Serine/threonine-protein kinase D3 (Homo sapiens); details: at 1 µM
# [14] = target: T5, cGMP-dependent protein kinase 1 (Homo sapiens) (UniProt Q13976); details: at 0.1 µM
# T5 sequence (whole entry): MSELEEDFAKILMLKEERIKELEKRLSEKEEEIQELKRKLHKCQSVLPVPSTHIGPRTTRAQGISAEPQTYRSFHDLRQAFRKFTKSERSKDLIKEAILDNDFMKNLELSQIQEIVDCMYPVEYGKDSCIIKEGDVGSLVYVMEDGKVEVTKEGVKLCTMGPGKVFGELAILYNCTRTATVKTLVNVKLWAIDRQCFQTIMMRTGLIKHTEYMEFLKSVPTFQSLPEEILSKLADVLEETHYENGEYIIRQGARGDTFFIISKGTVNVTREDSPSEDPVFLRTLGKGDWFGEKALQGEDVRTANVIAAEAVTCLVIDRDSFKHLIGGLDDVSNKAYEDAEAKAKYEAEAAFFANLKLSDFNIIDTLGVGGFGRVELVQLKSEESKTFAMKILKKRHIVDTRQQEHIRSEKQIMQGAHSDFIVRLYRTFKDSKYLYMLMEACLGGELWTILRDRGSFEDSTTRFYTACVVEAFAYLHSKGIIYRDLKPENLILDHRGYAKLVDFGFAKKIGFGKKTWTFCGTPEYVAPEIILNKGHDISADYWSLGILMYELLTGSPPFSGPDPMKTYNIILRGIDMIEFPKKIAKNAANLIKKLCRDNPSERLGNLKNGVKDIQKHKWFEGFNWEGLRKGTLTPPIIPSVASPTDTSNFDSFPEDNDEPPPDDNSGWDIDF
# [15] = target: T5, cGMP-dependent protein kinase 1 (Homo sapiens); details: at 1 µM
# [16] = target: T6, cGMP-dependent protein kinase 2 (Homo sapiens) (UniProt Q13237); details: at 0.1 µM
# T6 sequence (whole entry): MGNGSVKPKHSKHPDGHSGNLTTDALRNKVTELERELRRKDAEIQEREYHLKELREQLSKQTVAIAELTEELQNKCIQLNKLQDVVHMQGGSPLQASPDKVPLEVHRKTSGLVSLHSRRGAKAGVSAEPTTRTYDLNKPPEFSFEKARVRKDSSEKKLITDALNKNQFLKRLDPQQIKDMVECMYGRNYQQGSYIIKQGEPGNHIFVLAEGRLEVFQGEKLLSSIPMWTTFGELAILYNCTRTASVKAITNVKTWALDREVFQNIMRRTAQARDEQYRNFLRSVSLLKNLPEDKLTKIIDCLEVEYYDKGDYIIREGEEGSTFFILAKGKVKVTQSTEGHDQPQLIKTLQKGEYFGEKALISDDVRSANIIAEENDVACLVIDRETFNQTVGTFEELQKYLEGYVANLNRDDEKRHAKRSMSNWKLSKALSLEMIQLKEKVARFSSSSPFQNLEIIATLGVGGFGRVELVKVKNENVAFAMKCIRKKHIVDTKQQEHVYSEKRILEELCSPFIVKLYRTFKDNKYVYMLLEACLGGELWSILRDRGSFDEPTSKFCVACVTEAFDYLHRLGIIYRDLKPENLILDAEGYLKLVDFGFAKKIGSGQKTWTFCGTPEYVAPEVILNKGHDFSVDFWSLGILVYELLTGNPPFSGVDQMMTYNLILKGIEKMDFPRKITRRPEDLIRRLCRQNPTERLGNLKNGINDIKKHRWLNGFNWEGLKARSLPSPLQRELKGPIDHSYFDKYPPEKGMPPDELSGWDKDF
# [17] = target: T6, cGMP-dependent protein kinase 2 (Homo sapiens); details: at 1 µM
# [18] = target: T7, cAMP-dependent protein kinase catalytic subunit PRKX (Homo sapiens) (UniProt P51817); details: at 0.1 µM
# T7 sequence (whole entry): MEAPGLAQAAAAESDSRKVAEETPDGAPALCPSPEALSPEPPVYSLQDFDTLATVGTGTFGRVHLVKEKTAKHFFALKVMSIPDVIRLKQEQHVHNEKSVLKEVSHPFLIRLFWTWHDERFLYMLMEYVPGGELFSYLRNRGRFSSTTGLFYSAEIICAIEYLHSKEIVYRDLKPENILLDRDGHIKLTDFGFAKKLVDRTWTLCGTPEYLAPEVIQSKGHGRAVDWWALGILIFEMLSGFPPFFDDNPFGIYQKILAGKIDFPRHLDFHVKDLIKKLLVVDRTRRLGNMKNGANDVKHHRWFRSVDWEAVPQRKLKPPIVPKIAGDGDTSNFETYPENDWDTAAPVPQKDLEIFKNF
# [19] = target: T7, cAMP-dependent protein kinase catalytic subunit PRKX (Homo sapiens); details: at 1 µM
# [20] = target: Rho-associated protein kinase 1 (Homo sapiens) (UniProt Q13464); details: at 0.1 µM;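 also: values are mean percent inhibition of ROCK1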
# Sequence of Rho-associated protein kinase 1 (Homo sapiens) (Q13464 2-1354 limits assumed): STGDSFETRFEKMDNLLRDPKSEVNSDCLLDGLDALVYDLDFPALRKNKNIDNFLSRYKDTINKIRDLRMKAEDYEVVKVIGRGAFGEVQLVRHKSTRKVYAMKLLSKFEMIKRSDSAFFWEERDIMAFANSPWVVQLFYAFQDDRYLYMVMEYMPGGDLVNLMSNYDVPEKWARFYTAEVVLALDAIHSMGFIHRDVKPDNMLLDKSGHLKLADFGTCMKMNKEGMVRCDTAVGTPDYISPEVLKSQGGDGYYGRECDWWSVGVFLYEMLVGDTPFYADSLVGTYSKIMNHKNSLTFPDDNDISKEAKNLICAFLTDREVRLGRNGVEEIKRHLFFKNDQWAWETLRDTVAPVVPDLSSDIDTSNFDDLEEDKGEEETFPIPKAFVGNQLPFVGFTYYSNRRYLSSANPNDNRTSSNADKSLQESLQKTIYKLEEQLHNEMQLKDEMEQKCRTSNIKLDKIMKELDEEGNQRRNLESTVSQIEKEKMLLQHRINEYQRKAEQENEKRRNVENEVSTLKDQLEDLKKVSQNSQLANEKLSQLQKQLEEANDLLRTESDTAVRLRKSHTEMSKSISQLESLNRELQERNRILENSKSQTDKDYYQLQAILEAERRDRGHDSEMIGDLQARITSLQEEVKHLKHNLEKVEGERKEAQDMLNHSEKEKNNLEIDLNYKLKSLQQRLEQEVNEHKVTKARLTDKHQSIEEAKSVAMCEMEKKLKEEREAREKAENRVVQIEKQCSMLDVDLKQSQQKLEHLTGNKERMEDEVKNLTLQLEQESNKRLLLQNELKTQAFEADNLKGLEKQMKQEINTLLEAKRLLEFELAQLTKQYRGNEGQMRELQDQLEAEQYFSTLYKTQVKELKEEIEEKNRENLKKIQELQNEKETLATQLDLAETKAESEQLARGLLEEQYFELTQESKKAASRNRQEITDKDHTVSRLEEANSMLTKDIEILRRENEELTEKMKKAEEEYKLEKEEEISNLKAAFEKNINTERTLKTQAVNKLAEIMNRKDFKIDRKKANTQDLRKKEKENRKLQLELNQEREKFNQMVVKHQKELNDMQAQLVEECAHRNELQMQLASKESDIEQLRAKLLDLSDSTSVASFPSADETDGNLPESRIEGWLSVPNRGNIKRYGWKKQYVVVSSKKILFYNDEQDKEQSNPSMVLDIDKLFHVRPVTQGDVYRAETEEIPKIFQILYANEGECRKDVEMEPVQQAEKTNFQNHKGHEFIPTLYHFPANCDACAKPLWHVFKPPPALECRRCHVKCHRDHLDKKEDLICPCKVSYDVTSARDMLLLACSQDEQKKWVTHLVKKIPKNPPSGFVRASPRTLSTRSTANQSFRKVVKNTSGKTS
# Sequence of Protein kinase C theta type (Homo sapiens) (Q04759 whole entry, looked up): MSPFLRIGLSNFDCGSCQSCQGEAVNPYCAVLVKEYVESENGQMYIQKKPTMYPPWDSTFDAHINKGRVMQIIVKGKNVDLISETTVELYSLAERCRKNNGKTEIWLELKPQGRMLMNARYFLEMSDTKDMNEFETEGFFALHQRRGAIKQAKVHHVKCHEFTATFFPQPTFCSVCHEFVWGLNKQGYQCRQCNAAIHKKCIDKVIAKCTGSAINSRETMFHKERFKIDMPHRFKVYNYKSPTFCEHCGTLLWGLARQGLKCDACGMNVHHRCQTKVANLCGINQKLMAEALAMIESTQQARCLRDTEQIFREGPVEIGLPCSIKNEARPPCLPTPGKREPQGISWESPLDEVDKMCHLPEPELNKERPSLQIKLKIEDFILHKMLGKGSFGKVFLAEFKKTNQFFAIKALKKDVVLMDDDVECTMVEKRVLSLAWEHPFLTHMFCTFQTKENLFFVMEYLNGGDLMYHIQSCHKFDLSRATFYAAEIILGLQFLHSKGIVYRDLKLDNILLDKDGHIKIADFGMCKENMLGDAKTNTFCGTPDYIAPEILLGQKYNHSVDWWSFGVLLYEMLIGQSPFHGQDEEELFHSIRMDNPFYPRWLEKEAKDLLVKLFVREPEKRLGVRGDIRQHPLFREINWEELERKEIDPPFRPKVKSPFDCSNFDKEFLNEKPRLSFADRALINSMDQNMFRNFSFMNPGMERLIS
# Sequence of Protein kinase C beta type (Homo sapiens) (P05771 2-671 limits assumed): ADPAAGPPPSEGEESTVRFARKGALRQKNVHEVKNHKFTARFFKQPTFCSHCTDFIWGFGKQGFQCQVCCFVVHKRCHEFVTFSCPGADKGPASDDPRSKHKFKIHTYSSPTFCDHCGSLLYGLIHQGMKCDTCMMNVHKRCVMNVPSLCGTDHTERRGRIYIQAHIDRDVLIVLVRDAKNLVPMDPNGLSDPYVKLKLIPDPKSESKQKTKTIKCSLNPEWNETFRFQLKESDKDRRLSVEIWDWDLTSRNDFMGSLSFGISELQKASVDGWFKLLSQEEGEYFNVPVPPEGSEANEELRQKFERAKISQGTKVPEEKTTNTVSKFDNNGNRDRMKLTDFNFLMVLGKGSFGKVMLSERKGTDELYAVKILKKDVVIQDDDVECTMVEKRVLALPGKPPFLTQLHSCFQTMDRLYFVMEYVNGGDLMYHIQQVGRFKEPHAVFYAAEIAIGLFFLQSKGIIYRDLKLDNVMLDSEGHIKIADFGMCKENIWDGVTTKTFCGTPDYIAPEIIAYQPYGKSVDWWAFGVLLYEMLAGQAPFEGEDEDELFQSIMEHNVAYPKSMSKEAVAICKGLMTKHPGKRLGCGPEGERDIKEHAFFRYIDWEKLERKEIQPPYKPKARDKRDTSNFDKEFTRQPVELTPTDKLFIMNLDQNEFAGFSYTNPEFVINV
smiles,measurement,setting,value
CCS(=O)(=O)c1ccc(OC)c(Nc2ncc(-c3ccccc3Cl)o2)c1,inhibition,[1],5.15%
same,inhibition,[2],0.15%
same,inhibition,[3],-1.52%
same,inhibition,[4],-0.01%
same,inhibition,[5],2.29%
same,inhibition,[6],-0.13%
same,inhibition,[7],2.01%
same,inhibition,[8],1.52%
same,inhibition,[9],1.41%
same,inhibition,[10],1.21%
same,inhibition,[11],1.98%
same,inhibition,[12],0.34%
same,inhibition,[13],0.32%
same,inhibition,[14],1.27%
same,inhibition,[15],3.79%
same,inhibition,[16],0.72%
same,inhibition,[17],2.95%
same,inhibition,[18],0.64%
same,inhibition,[19],0.38%
same,inhibition,[20],-0.11%

# Source: ChEMBL document CHEMBL1961873, “Compounds: GSK PKIS; Assays: Nanosyn kinase panel” (2012)
